# Test results reported in PubChem BioAssay (NCATS).
# Inconclusive results are not listed. Where a call stands in place of a potency, no number is given. A number with no mark means an inactive call. Active and inactive are the calls of the source. Calls come from the whole dose curve; as a rule, active = well fitted inhibition curve with a large enough effect; inconclusive = small, poorly fitted or top-dose-only effect; inactive = flat fitted curve, though single readings scatter.
# Biological target: Calcium and integrin-binding protein 1 (Homo sapiens) (UniProt Q99828)
# Assay: Primary qHTS for Identification of Calcium Integrin Binding Protein 1 (CIB1) Competitor (AID 1508620);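 note: GST tagged CIB1 binding a fluorescein labelled alphaIIb integrin peptide tracer; top concentration of the series differs between compounds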
# Details: CIB1-GST / FITC-alphaIIb peptide fluorescence polarization; series mostly up to 57.7 µM
# In short: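 CIB1-GST (1 uM final) and compound incubated 15 min at room temperature before adding FITC-alphaIIb peptide tracer (100 nM final). Competition for binding read by fluorescence polarization (ex 480, em 540) after another 15 min at room temperature.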
# Calcium and integrin-binding protein 1 (Homo sapiens), sequence (Q99828 whole entry, looked up): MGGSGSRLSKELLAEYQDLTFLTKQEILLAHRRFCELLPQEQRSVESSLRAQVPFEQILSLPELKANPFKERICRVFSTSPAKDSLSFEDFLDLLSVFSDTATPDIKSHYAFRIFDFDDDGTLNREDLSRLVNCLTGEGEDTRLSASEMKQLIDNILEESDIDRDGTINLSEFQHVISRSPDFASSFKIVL
Compound,Potency,"activity change, negative = inhibition"
CC1(C)CCC(C)(C)c2cc([C@@H](O)C(=O)Nc3ccc(C(=O)O)cc3F)ccc21,inactive,–
CC1CCC2C(C)(C)C(O)CCC2(C)C12Cc1c(O)cc3c(c1O2)CN=C3N (stereo not given),inactive,–
CC(=O)OC[C@]12[C@H](OC(C)=O)C(=O)[C@@H]3[C@@H](OC(C)=O)[C@@]14O[C@@]3(C)COC(=O)c1cccnc1[C@@H](C)[C@H](C)C(=O)O[C@@H]([C@H](OC(C)=O)[C@@H]2OC(C)=O)[C@]4(C)O,inactive,–
C=C(C)C(C)C1OC23CC4(CO2)C(CCC2C5(C)CCC(OC6OCC(O)C(OC7OC(CO)C(O)C(OC8OCC(O)C(O)C8O)C7O)C6OC6OC(CO)C(O)C6O)C(C)(C)C5CCC24C)C3C(C)(O)C1OC(C)=O (stereo not given),inactive,–
COc1cc([C@@H]2Oc3c(OC)cc(CCCO)cc3[C@@H]2CO[C@@H]2O[C@H](CO)[C@@H](O)[C@H](O)[C@H]2O)ccc1O,inactive,–
CC(C)c1nc(N(C)S(C)(=O)=O)nc(-c2ccc(F)cc2)c1/C=C/[C@@H](O)C[C@@H](O)CC(=O)O,inactive,–
O=C(CCO[C@@H]1O[C@H](CO)[C@@H](O)[C@H](O)[C@H]1O)c1ccc(O)cc1,inactive,–
COc1ccc([C@@H]2N[C@H](C(=O)O)Cc3c2[nH]c2ccccc32)cc1CN1CCN(c2ccccc2F)CC1,inactive,–
O=C(O)C[C@@H](NC(=O)c1cc(-c2ccc(-c3ccncc3)cc2)cs1)c1ccccc1,inactive,–
CC1CCC2C(C(=O)O)=CC3C(O)C(C)(C)CC123 (stereo not given),inactive,–
CN1C(=O)c2ccccc2NC(=O)[C@]12O[C@@H]2c1cccc(O)c1,inactive,–
CC1OC(OC2C(CO)OC(OCC3OC(OC(=O)C45CCC(C)(C)CC4C4=CCC6C7(C)CCC(OC8OC(C(=O)O)C(O)C(OC9OC(CO)C(O)C(O)C9O)C8O)C(C)(C)C7CCC6(C)C4(C)CC5)C(O)C(O)C3O)C(O)C2O)C(O)C(O)C1O (stereo not given),–,0.696% [at 12.4 µM]
C=C1CC[C@H]2[C@@H](/C=C(\C)C(=O)[C@@]3(OC(C)=O)C[C@H](C)[C@H](OC(C)=O)[C@@H]3[C@H]1OC(C)=O)C2(C)C,inactive,–
CC(C)CC(=O)OC[C@H]1O[C@@](COC(=O)CC(C)C)(O[C@H]2O[C@H](CO)[C@@H](O)[C@H](O)[C@H]2O)[C@@H](OC(=O)CC(C)C)[C@@H]1OC(=O)CC(C)C,inactive,–
Cc1ccc2c(c1)C=Cc1cc(C)ccc1C2c1cn(Cc2ccc(C(=O)Nc3nn[nH]n3)o2)c(=O)[nH]c1=S,inactive,–
C[C@@H]1CC[C@H]2C(C)(C)[C@H](O)[C@H](O)C[C@]2(C)[C@@]12Cc1c(O)cc3c(c1O2)CNC3=O,inactive,–
Cc1cccc(-c2[nH]c(CNc3ccccc3F)nc2-c2ccc3ncnn3c2)n1,inactive,–
CCc1cc2c(=O)c(-c3nc4ccccc4s3)coc2c(CN2CCCCC2)c1O,inactive,–
COc1cc(C2Oc3c(OC)cc(/C=C/C(=O)OC[C@H]4O[C@@H](OC(C)(C)C(=O)O)[C@H](O)[C@@H](O)[C@@H]4O)cc3C2CO)ccc1O (stereo not given in full),inactive,–
O=C(c1ccccn1)c1cnn2c(-c3ccncc3)ccnc12,inactive,–
CC1(C)O[C@]23C[C@H]1C[C@H](OC(=O)c1ccoc1)[C@]2(C)[C@@H](OC(=O)c1ccoc1)CCC3(C)O (stereo not given in full),inactive,–
CC(=O)NC(CCC(=O)O)C(=O)NCCc1ccc(O)cc1 (stereo not given),inactive,–
C=C(C)[C@@H]1CC[C@](C)(O)[C@@H](OC(=O)c2ccccc2)C1,inactive,–
N#CC1C(=O)Nc2scc(-c3ccc(-c4ccccc4O)cc3)c2C1=O (stereo not given),inactive,–
COc1cc2c(cc1O)C1(Cc3ccc4c(c3C1=O)OCO4)N(C)CC2 (stereo not given),inactive,–
CC1(C(=O)O)CCCC2(C)C1CCC13CC(CCC21)C1(CO)OC31 (stereo not given),inactive,–
CC(C)(OC1OC(CO)C(O)C(O)C1O)C1CCC(O)(CO)C2CC(O)C(C)(O)C2C1 (stereo not given),inactive,–
C=CCc1ccc(O[C@@H]2O[C@H](CO[C@@H]3O[C@H](CO)[C@@H](O)[C@H](O)[C@H]3O)[C@@H](O)[C@H](O)[C@H]2O)c(O)c1,inactive,–
C[C@H]1[C@H](C)CC[C@]2(C(=O)O)CC[C@]3(C(=O)O)C(=CCC4[C@@]5(C)CC[C@H](O[C@@H]6O[C@H](C)[C@@H](O)[C@H](O)[C@H]6O)C(C)(C)C5CC[C@]43C)[C@H]12 (stereo not given in full),inactive,–
CCOc1c2c(c(OCC)c3ccccc13)C(=O)N(c1ccc(CC(=O)NS(=O)(=O)c3ccccc3)cc1)C2,inactive,–
